This passage reports binding signal results from article PMC5700166.

What all share (test): protein-binding microarray (PBM); PBM: ~300 nM protein, 6 mM HEPES pH 7.8, 80 mM KCl, 0.5 mM EDTA, 0.5 mM EGTA, 6% glycerol, 35 ng/ul poly-dIdC, 1% milk, 1 h, room temperature; Ap Aiptasia and Nv Nematostella (sea anemones) / Co Capsaspora / Aq Amphimedon (sponge) / Dm Drosophila / Hu human; RHD is the Rel homology domain; high values mean tight binding
What all share (details): dsDNA, one strand shown

The target in one assay is T1, GST-Ap-NF-kB RHD (Exaiptasia pallida (Aiptasia), UniProt A0A913YAJ5 2-422).
T1 sequence: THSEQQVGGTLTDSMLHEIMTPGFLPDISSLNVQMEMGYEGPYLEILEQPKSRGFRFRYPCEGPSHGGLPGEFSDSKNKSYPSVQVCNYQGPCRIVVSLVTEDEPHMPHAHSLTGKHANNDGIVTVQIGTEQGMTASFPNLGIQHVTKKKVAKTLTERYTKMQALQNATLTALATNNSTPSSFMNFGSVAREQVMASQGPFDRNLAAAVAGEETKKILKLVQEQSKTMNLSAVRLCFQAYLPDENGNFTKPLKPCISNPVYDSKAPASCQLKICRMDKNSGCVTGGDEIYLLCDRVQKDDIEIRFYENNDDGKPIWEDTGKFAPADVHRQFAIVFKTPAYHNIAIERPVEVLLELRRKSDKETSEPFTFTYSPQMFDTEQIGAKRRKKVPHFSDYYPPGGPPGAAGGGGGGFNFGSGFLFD

Assay [1] addresses T2, GST-Nv-NF-kB (Cys allele) (Nematostella vectensis, UniProt E5G601 2-411).
T2 sequence: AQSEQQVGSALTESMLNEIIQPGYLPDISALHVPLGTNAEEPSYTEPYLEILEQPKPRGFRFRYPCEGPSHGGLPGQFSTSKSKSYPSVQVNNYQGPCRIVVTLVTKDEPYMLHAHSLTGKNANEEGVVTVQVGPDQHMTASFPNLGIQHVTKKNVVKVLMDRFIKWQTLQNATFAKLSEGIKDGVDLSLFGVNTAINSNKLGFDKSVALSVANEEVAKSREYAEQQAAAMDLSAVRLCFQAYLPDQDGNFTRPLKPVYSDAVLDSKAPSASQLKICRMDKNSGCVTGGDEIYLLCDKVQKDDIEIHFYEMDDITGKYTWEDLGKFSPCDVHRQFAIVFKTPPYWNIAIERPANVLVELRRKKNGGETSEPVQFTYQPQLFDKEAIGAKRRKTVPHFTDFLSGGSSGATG

The target of assay [2] is T3, GST-Nv-NF-kB (Ser allele) (Nematostella vectensis, UniProt A7UNT2 2-411).
T3 sequence: T2 sequence with Q21R, C66S, S207N, E215Q, V217A, E225K, A268E, D399E

A further assay has as its target T4, GST-Co-NF-kB (Capsaspora owczarzaki, UniProt F1ARL5 200-546).
T4 sequence: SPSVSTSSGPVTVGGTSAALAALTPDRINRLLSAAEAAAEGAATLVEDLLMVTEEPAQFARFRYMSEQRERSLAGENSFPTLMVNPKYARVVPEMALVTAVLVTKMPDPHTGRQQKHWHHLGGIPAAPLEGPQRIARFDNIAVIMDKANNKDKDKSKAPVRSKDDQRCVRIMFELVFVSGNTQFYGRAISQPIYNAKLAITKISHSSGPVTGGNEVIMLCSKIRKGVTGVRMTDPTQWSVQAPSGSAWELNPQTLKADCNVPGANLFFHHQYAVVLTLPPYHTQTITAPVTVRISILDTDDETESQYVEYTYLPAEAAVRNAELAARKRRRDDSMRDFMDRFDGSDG

The next assay has as its target T5, GST-Dm-Relish (Drosophila melanogaster, UniProt Q94527 99-473).
T5 sequence: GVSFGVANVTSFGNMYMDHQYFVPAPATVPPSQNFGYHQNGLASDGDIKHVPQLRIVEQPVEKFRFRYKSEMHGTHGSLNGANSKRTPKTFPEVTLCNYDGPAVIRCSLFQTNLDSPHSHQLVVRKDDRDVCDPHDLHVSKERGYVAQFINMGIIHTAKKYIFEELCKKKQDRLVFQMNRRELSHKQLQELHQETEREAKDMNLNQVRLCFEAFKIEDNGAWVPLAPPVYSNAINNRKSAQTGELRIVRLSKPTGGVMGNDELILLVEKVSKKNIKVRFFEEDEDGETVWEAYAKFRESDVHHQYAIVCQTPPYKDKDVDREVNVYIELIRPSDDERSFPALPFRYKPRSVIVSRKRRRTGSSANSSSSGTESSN

Another assay deals with T6, GST-Aq-NF-kB (Amphimedon queenslandica, UniProt A9Y5G7 2-389).
T6 sequence: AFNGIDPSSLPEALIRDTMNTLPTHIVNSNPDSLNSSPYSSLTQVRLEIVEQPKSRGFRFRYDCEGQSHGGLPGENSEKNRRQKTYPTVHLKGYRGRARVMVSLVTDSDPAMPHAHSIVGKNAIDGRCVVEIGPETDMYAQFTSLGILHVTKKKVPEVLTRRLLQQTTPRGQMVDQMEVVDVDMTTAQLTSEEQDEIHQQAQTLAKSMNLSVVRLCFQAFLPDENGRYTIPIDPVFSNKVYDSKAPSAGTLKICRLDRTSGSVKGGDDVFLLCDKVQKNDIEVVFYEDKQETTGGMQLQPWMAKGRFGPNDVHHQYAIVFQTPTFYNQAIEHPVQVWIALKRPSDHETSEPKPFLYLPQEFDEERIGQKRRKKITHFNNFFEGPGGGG

The next assay has as its target GST-Hu-p50 (Homo sapiens, UniProt P19838 7-356).

Residue numbers refer to the chain shown, from its start.

Chain of GST-Hu-p50 (P19838 7-356): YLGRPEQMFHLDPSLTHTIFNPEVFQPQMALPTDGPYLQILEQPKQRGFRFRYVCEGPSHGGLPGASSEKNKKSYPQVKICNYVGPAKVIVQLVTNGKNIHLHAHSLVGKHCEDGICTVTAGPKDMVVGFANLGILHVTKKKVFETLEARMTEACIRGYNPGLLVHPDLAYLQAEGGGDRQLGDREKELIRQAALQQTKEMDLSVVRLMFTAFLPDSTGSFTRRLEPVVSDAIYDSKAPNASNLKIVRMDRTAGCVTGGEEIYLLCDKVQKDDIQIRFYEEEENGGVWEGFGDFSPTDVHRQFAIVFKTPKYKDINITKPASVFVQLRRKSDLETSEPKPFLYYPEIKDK

As for “CCGATTAACATCATGGGGGAAAATGATGTTAATCGGGTCTTGATTCGCTTGACGCTGCTG”, the binding signal in the assay with GST-Ap-NF-kB RHD is 5.67 z-score; in assay [1], 6.78 z-score; in assay [2], 9.23 z-score; in the assay with GST-Co-NF-kB, 10.9 z-score; with GST-Dm-Relish, 3.09 z-score; with GST-Aq-NF-kB, 5.39 z-score. This sequence yielded a binding signal with GST-Hu-p50 of 6.88 z-score.

On to “CCGATTAACATCAAGGGGGATTCTGATGTTAATCGGGTCTTGATTCGCTTGACGCTGCTG”, for which the binding signal with GST-Ap-NF-kB RHD is 9.03 z-score; in assay [1], 8.85 z-score; in assay [2] it was 10.3 z-score; with GST-Co-NF-kB it was 4.93 z-score; with GST-Dm-Relish, 8.21 z-score; in the assay with GST-Aq-NF-kB, 7.13 z-score. Also, the binding signal in the assay with GST-Hu-p50 is 7.71 z-score.

For the sequence “CCGATTAACATCAGGGGGTGGGATGATGTTAATCGGGTCTTGATTCGCTTGACGCTGCTG”, the binding signal came to 2.8 z-score in the assay with GST-Ap-NF-kB RHD; 2.48 z-score in assay [1]; 3.52 z-score in assay [2]; 3.22 z-score with GST-Co-NF-kB; 3.58 z-score with GST-Dm-Relish; 3.34 z-score with GST-Aq-NF-kB. In the assay with GST-Hu-p50, this sequence yielded a binding signal of 3.07 z-score.

For the sequence “CCGATTAACATCACGGAATCCCCTGATGTTAATCGGGTCTTGATTCGCTTGACGCTGCTG”, the binding signal with GST-Ap-NF-kB RHD is 8.93 z-score; in assay [1], 8.59 z-score; in assay [2] it was 9.68 z-score; with GST-Co-NF-kB, 3.45 z-score; in the assay with GST-Dm-Relish, 9.36 z-score; with GST-Aq-NF-kB, 6.48 z-score. The same sequence showed a binding signal with GST-Hu-p50 of 6.67 z-score.

For “CCGATTAACATCAGGGGATACACTGATGTTAATCGGGTCTTGATTCGCTTGACGCTGCTG”, the binding signal in the assay with GST-Ap-NF-kB RHD came to 4.44 z-score; in assay [1] it was 4.02 z-score; in assay [2], 5.34 z-score; with GST-Co-NF-kB, 3.62 z-score; in the assay with GST-Dm-Relish, 5.84 z-score; with GST-Aq-NF-kB it was 4.05 z-score. The same sequence returned a binding signal with GST-Hu-p50 of 3.83 z-score.

Take “CCGATTAACATCATATTTCCCCATGATGTTAATCGGGTCTTGATTCGCTTGACGCTGCTG”: the binding signal in the assay with GST-Ap-NF-kB RHD was found to be 5.95 z-score; in assay [1], 7.45 z-score; in assay [2], 10.1 z-score; in the assay with GST-Co-NF-kB, 8.62 z-score; in the assay with GST-Dm-Relish, 2.89 z-score; in the assay with GST-Aq-NF-kB, 5.08 z-score. The sequence further returned a binding signal in the assay with GST-Hu-p50 of 6.08 z-score.

In the case of “CCGATTAACATCAGGGAATTGCATGATGTTAATCGGGTCTTGATTCGCTTGACGCTGCTG”, the binding signal with GST-Ap-NF-kB RHD was found to be 2.48 z-score; in assay [1] it was 4.23 z-score; in assay [2], 4.1 z-score; with GST-Co-NF-kB, 2.6 z-score; in the assay with GST-Dm-Relish it was 1.11 z-score; with GST-Aq-NF-kB it was 3.49 z-score. The binding signal in the assay with GST-Hu-p50 is 3.1 z-score.

“CCGATTAACATCAGGGGAAGCTATGATGTTAATCGGGTCTTGATTCGCTTGACGCTGCTG”: the binding signal is 4.87 z-score with GST-Ap-NF-kB RHD; 5.26 z-score in assay [1]; 6.8 z-score in assay [2]; 6.23 z-score with GST-Co-NF-kB; 3.04 z-score with GST-Dm-Relish; 3.92 z-score with GST-Aq-NF-kB. Also, the binding signal with GST-Hu-p50 amounted to 4.77 z-score.

On to “CCGATTAACATCAAATTCCCACATGATGTTAATCGGGTCTTGATTCGCTTGACGCTGCTG”, for which the binding signal with GST-Ap-NF-kB RHD stood at 2 z-score; in assay [1] it was 3.53 z-score; in assay [2], 3.94 z-score; with GST-Co-NF-kB, 3.33 z-score; with GST-Dm-Relish, 4.42 z-score; with GST-Aq-NF-kB it was 2.66 z-score. The binding signal with GST-Hu-p50 stood at 2.85 z-score.

Take “CCGATTAACATCACAAAAGCCCCTGATGTTAATCGGGTCTTGATTCGCTTGACGCTGCTG”: the binding signal with GST-Ap-NF-kB RHD came out at 6.25 z-score; in assay [1], 8.09 z-score; in assay [2], 7.4 z-score; with GST-Co-NF-kB it was 1.08 z-score; with GST-Dm-Relish it was 6.85 z-score; with GST-Aq-NF-kB, 7.27 z-score. In the assay with GST-Hu-p50, this sequence gave a binding signal of 6.34 z-score.

For “CCGATTAACATCAGGGGAAATACTGATGTTAATCGGGTCTTGATTCGCTTGACGCTGCTG”, the binding signal in the assay with GST-Ap-NF-kB RHD was 7.87 z-score; in assay [1], 8.59 z-score; in assay [2], 11 z-score; in the assay with GST-Co-NF-kB it was 8.2 z-score; with GST-Dm-Relish, 9.53 z-score; with GST-Aq-NF-kB it was 7.18 z-score. In the assay with GST-Hu-p50, this sequence had a binding signal of 6.88 z-score.
